Screens deposited in PubChem by National Center for Advancing Translational Sciences (NCATS).
DT40 TDP1 CPT: growth inhibition of DT40 Tdp1-/-;hTDP1 cells with camptothecin (screen for TDP1 inhibitors). chicken DT40 Tdp1-/-;hTDP1 cells + 20 nM CPT, ATP luminescence, 48 h. Potency, µM (titrated, usually from 46.2 µM), for inactives: at the highest dose activity change, negative = growth inhibition, usual class: inhibitors. actives 12% (n = 420,000); note: potency is the fitted concentration of half-maximal effect; nearly all actives have a fitted effect of over 55% in size
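Cell growth measured by CellTiter-Glo luminescence after a minimum 48 h, 37 C compound exposure with 20 nM CPT in Tdp1-knockout DT40 cells stably expressing hTDP1, seeded 400/well; qHTS titration format.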
LDHA block: blocks human lactate dehydrogenase A. P00338. purified LDHA, NADH/diaphorase-resazurin fluorescence; hits give low values. activity change, % (values are at about 110 or 230 µM). actives 0.15% (n = 480,000). AID 1347041; in the data active = activity change below about -30%; inconclusive = mostly about -25% to -30%;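 note: plate controls were DMSO wells for no effect and wells without enzyme for full effect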
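Human LDH5 at 2 nM final in Tris HCl pH 7.4 with 0.06 mM NADH and 0.2 mM pyruvate, reacted 5 minutes at room temperature. Remaining NADH coupled via diaphorase/resazurin; resorufin fluorescence read at 0 and 20 minutes, normalized to enzyme-free and DMSO wells.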
IL1B secr inh: blocks inflammasome-driven IL-1 beta release | actives 4.7% (n = 360,000) | activity change, % at 57.5 µM | THP-1 LPS/ATP IL-1B secretion, AlphaLISA, 16 h; hits give low values; in the data active = activity change below about -50%; inconclusive = mostly about -30% to -49%
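Secreted IL-1B measured by AlphaLISA bead assay after 16 h compound exposure of THP-1 cells; compounds (final up to 57.5 uM) added 1 h before LPS (250 ng/mL) and ATP (1.25 mM) stimulation; lower signal means less secretion.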
DT40 TDP1 no CPT: qHTS for Inhibitors of human tyrosyl-DNA phosphodiesterase 1 (TDP1): qHTS in cells in absence of CPT. Potency, µM (doses to about 46.2 µM), without a hit: at the top dose activity change, negative = growth inhibition, usual class: inhibitors. actives 15% (n = 420,000). AID 686978, 2013. DT40 Tdp1-/- hTDP1 cells, no CPT, ATP luminescence, 48 h; note: potency is the fitted concentration of half-maximal effect; nearly all actives have a fitted effect of over 55% in size
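Seeded 400 DT40-hTDP1 cells/well (vehicle DMSO, no 20 nM CPT); pinned compounds; ≥48 hr at 37 °C; CellTiter-Glo luminescence as viability measure.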
Gal4-VP16 FLuc: counter-screen for ROR gamma inhibitors: Gal4-VP16 reporter; actives 3.5% (n = 310,000); Drosophila S2 Gal4-VP16 UAS-luciferase, luminescence, 20 h; Potency, µM (series often up to 53.6 µM), for inactives: at the highest dose activity, negative = inhibition, usual class: inhibitors; AID 2546;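 note: Gal4-VP16 expression switched on by copper sulfate through the metallothionein promoter; potency is the fitted concentration of half-maximal effect; nearly all actives have a fitted effect of over 50% in size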
RORg inh: inhibitors of mouse ROR gamma transcriptional activity. Potency, µM (series often up to 53.6 µM), for inactives: at the top dose activity change, negative = inhibition, usual class: inhibitors. AID 2551. P51450. actives 5.4% (n = 310,000). Drosophila S2 Gal4-RORgamma UAS-luciferase reporter, 20 h; note: potency is the fitted concentration of half-maximal effect; nearly all actives have a fitted effect of over 60% in size
Target sequence (P51450 whole entry, looked up, the tested form may be a part): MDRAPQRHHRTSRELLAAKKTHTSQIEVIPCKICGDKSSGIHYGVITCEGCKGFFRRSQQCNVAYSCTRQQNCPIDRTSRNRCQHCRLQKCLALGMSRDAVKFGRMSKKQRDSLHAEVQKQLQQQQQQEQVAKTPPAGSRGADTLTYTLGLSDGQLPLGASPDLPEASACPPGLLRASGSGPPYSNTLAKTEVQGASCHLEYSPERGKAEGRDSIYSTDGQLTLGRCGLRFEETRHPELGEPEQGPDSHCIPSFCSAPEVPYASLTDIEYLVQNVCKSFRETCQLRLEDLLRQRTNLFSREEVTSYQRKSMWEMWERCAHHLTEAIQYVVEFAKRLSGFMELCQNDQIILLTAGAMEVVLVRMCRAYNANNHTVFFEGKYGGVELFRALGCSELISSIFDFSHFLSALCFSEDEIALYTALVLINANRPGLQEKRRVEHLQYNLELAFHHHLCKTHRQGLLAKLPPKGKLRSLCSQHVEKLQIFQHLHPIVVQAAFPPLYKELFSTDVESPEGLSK
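Drosophila S2 cells stably expressing Gal4-DBD/mouse RORγ fusion under metallothionein promoter plus UAS-luciferase; compound 1 h, then 700 uM CuSO4 induction for 20 h at ambient temperature; inhibition read as reduced luminescence.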
Numbers without * were called inactive; ? = inconclusive; nt = not tested or not shown; [ ] = dose if it differs, or a comment. An excerpt weighted towards active compounds, which were near 18% of everything screened. Unless noted, calls come from the whole dose curve; as a rule, active = well fitted curve in the direction sought with a large enough effect; inconclusive = small, poorly fitted or top-dose-only effect, or another doubt; inactive = no such curve, though single readings can be large; an effect the other way counts as inactive or inconclusive. Unless noted, % is set by controls: 0 for no effect and ±100 for the full control effect.

SMILES	DT40 TDP1 CPT	LDHA block	IL1B secr inh	DT40 TDP1 no CPT	Gal4-VP16 FLuc	RORg inh
COc1ccccc1CNc1ncncc1-c1ccccc1OC	?	nt	nt	?	15.8µM*	?
CC(NC(=O)CN1CCN(S(=O)(=O)c2ccc(C(C)(C)C)cc2)CC1)c1cccs1 (configuration not stated)	nt	4.4	nt	nt	nt	nt
CCOc1ccc(NC(=O)c2c(NCc3cccnc3)sc3c2CCCC3)cc1	?	2.8	nt	?	nt	nt
CN1C(=O)/C(=C/c2ccc(OCc3ccccc3F)cc2)NC1=S	-1.7%	-16.2	0.9	-15.9%	-0.9%	?
CCCN(CCC)S(=O)(=O)NCc1ccnc(OCc2ccccc2)c1	nt	10.7	nt	nt	nt	nt
CNC(=S)N/N=C/c1c(C(=O)OC)cnn1-c1ccc(F)cc1F	?	-4.2	1.8	16.4µM*	?	8.91µM*
CSc1nnc(C)c(/C=C/NOCc2ccc(Cl)cc2)n1	-11.1%	26.0	-17.4	-24.2%	-1.1%	26.7%
CC(=O)Nc1cc(-c2cccc(F)c2)cn2c(-c3ccc(S(C)(=O)=O)cc3)cnc12	?	-0.5	-52.4*	20.6µM*	nt	nt
COc1ccc(/C=N/NC(=O)c2ccn[nH]2)cc1CN1CCOCC1	-0.5%	-15.8	16.0	-22.1%	4.4%	11.1%
Cc1cccc(N2CN(Cc3ccco3)CNC2=S)c1	-7.5%	1.6	9.8	-11.9%	?	11.2µM*
COc1ccc(CNC(=O)CCc2cn(Cc3cc(C)ccc3C)c3ccccc23)cc1OC	4.61µM*	1.7	nt	5.8µM*	nt	nt
O=C(Nc1ccc(N2CCCC2)c(Cl)c1)c1cccs1	-28.7%	-13.4	nt	-24.8%	-24.8%	10.5%
COC(=O)c1ccc(NC(=O)CCc2ccco2)cc1	nt	0.9	nt	nt	nt	nt
COc1cccc(NC(=O)CN2C(=O)C3(SCC(=O)N3c3cc(C)cc(C)c3)c3ccccc32)c1 (configuration not stated)	18.4µM*	-6.2	nt	?	nt	nt
COC(=O)[C@@]12CCCCN1[C@H](c1ccc(-c3ccccc3)cc1)[C@@H]1C(=O)N(C)C(=O)[C@@H]12	20.6µM*	-11.4	0.0	?	nt	nt
CCN(CC)C(=O)[C@H]1CC(CC(=O)NCC23CC4CC(CC(C4)C2)C3)C(=O)N2CCc3c([nH]c4ccccc34)[C@]12C (some centres not stated)	16.4µM*	5.9	?	8.2µM*	nt	nt
NC(N)=NC(N)=NCc1ccncc1	nt	-0.3	nt	nt	nt	nt
CCOc1ccc(NC(=O)CN2C(=O)C3(SCC(=O)N3c3ccc(F)cc3)c3ccccc32)cc1 (configuration not stated)	23.1µM*	-1.5	nt	?	nt	nt
O=C(C[C@H]1CC[C@@H]2[C@H](COC[C@H](O)CN2Cc2cccc(C(F)(F)F)c2)O1)NCCc1ccccc1	20.6µM*	4.1	-16.2	13µM*	nt	nt
CC(=O)NCCNC(=O)C1(C)Cc2c(-c3ccccc3)ccnc2O1 (configuration not stated)	-15.5%	-3.7	8.0	-12.7%	nt	nt
CCC(C)c1ccc(S(=O)(=O)N2CCN(C(=O)COc3ccc4c(C)cc(=O)oc4c3)CC2)cc1 (configuration not stated)	?	-3.1	-13.4	14.6µM*	-11.7%	-5.4%
Cc1cc(C)n(CCC(=O)N/N=C/c2ccccc2O)n1	11.6µM*	3.0	27.8	11.6µM*	1.26µM*	1.26µM*
CCOC(=O)c1cc(-c2ccccc2)n(CC(=O)N2CCCC2)c1C	-28.5%	7.2	-8.6	-15.2%	-9.6%	-0.4%
O=C(Nc1ccccc1)Nc1ncc(C(F)(F)F)cc1Cl	-10.2%	1.7	?	?	nt	nt
CC(=O)c1cccc(NC(=O)C2(c3ccc(C)cc3)CCCC2)c1	nt	-0.2	nt	nt	nt	nt
SMILES	DT40 TDP1 CPT	LDHA block	IL1B secr inh	DT40 TDP1 no CPT	Gal4-VP16 FLuc	RORg inh
CCN(Cc1cccc(F)c1)C(=O)C1CCCO1 (configuration not stated)	nt	1.8	nt	nt	nt	nt
O=C(c1ccoc1)N1CCC2(CC1)Oc1ccc(Cl)cc1C(=O)C21CC(c2ccc(Cl)cc2)=NO1 (configuration not stated)	20.6µM*	-6.7	?	?	-7.6%	6.2%
C/C(=N/NC(=S)Nc1cccc(C)c1)c1cccc([N+](=O)[O-])c1	11.6µM*	-7.5	-20.7	13µM*	10µM*	2.82µM*
COc1ccccc1OCC(=O)Nc1ccc2c(=O)c3cccc(Cl)c3oc2c1	nt	0.4	nt	nt	nt	nt
Cc1ccc(C(O)(CNCc2ccccc2)c2ccccc2)cc1 (configuration not stated)	?	-2.1	?	?	-7.5%	13.7%
Oc1c(C=C2N=c3ccccc3=N2)sc(=S)n1-c1ccc(F)cc1	?	-6.4	-3.4	?	12.6µM*	?
COc1ccccc1CNS(=O)(=O)c1ccc(-c2cc(C)no2)cc1	0.581µM*	-1.4	51.4	0.581µM*	-21.8%	?
Cc1ccc(Cl)cc1NC(=O)C(C)NS(=O)(=O)c1ccc2c(c1)CCN2C(=O)N1CCCC1 (configuration not stated)	nt	3.9	nt	nt	nt	nt
O=C(C1CCCC1)N(Cc1ccc2cc[nH]c2c1)C1CC1	nt	4.9	nt	nt	nt	nt
O=C(Nc1ccc([N+](=O)[O-])cc1)Nc1ccon1	0.411µM*	-16.6	-0.1	0.326µM*	-1.0%	12.8%
CCC(C(=O)c1ccc2ncccc2c1)c1ccccc1 (configuration not stated)	14.6µM*	-1.1	34.9	16.4µM*	?	44.6%
Cc1cc(Cl)ccc1NS(=O)(=O)c1ccc2c(c1)CCN2S(C)(=O)=O	?	-3.0	nt	20.6µM*	nt	nt
CC(c1ccccc1)n1cc2c(c1-c1ccccc1Br)c(=O)n(C)c(=O)n2C (configuration not stated)	16.4µM*	-11.2	nt	18.4µM*	nt	nt
COC(=O)c1ccc(NC(=O)Nc2ccc([N+](=O)[O-])cc2)cc1	2.59µM*	-7.8	?	2.31µM*	-28.1%	?
COc1cccc(-n2nc(-c3ccnn3-c3ccc(C)cc3)c(=O)n(C)c2=O)c1	?	-8.6	-57.0*	-28.4%	-8.5%	-26.8%
N=C(N)N=Nc1c(O)[nH]c2ccc(Br)cc12	6.3%	11.1	-24.0	-23.4%	-1.0%	-3.2%
CNC(=O)C12CCC(C)(c3nc4cc(C)c(C)cc4nc31)C2(C)C (configuration not stated)	-10.5%	-3.6	15.3	?	-5.4%	5.8%
Cn1c(-c2ccccc2)cnc1N	-27.1%	4.9	?	-17.9%	-11.0%	12.6µM*
COC(=O)c1ccc(O)c(Br)c1	nt	2.4	nt	nt	nt	nt
CC(=O)Nc1ccc(OCCOc2ccc(/C=C3/C(=N)N4C=CSC4=NC3=O)cc2)cc1	20.6µM*	-1.1	53.6	10.3µM*	-3.9%	?
CC1(C)Cc2c(cnn2-c2ccc(F)cc2)C(NC(=O)c2ccco2)C1 (configuration not stated)	-10.4%	-3.8	13.7	-26.5%	-7.9%	0.5%
CCOC(=O)N1CCN(Cc2ccc3c(c2)CN(C(=O)c2ccc4ncccc4c2)CCO3)CC1	-11.0%[9.04 µM]	nt	nt	23.1µM*	nt	nt
Cc1ccc(Cn2cc(CCC(=O)NCc3ccccc3F)c3ccccc32)cc1	-12.3%	-3.9	nt	-23.1%	nt	nt
Cc1cccc(N2CN(Cc3cccnc3)CNC2=S)c1C	-2.4%	-4.7	7.5	-0.7%	-6.7%	-21.1%
